Reference: the supplement of paper PMC11732987, “Enantioselective OTUD7B fragment discovery through chemoproteomics screening and high-throughput optimisation” (Communications Chemistry, 2025)

Assays:
Assay in all cases: log2 ratio of Biotin-Ahx-Ub-VS probe labelling (fragment/DMSO); higher = less target engagement (more negative = stronger competition), active = hit call of the paper (q ≤ 0.05, log2 ratio ≤ -1)
Details in all cases: compound concentration: 200 uM; treatment time: 3 h
USP34 = USP34 (UniProt Q70CQ2)
Summary of the method: (§1)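 Global-median-normalised Spectronaut label-free quantities were compared by unpaired t-test, and values are average log2 ratios of fragment over vehicle. Only proteins with ≥2 unique peptides were used. HEK293T lysate (495 µg per sample) was treated in triplicate with fragment at 200 µM or vehicle for 3 h and then with Biotin-Ahx-Ub-VS at 0.5 µM final for 1 h. Labelled DUBs were then NeutrAvidin-enriched, digested with LysC and trypsin, and run by diaPASEF LC-MS/MS.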

USP36 = molecular target: T1, USP36 (UniProt Q9P275)
T1 sequence (whole entry): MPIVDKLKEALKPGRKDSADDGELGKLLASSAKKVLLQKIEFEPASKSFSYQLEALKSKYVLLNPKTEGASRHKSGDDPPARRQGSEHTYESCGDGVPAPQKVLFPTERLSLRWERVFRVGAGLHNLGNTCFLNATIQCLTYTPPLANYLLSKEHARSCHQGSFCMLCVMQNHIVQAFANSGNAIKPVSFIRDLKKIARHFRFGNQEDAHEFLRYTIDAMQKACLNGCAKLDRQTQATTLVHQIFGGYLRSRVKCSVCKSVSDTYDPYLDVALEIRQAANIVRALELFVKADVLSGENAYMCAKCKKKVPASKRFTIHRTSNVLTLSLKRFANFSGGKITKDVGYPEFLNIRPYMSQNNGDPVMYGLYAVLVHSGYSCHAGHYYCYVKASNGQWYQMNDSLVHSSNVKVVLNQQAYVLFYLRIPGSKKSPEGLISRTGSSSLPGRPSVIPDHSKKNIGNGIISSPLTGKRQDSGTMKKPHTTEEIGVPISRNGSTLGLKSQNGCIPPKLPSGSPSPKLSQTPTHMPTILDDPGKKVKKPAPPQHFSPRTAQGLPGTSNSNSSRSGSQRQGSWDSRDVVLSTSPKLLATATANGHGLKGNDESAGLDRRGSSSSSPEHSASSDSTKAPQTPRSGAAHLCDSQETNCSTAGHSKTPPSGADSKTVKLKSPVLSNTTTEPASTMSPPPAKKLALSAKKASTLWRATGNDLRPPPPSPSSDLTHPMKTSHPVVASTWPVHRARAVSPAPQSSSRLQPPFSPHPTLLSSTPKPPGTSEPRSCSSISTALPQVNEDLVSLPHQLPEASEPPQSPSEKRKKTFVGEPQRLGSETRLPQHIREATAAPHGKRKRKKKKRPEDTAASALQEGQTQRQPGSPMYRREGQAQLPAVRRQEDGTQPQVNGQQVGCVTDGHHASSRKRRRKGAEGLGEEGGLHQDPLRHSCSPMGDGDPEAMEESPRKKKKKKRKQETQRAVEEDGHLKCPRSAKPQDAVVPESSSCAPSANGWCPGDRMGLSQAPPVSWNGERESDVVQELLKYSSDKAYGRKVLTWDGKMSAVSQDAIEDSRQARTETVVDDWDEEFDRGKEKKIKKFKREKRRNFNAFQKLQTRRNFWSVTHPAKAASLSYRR
Summary of the method: as §1

USP38 = molecular target: T2, USP38 (UniProt Q8NB14)
T2 sequence (whole entry): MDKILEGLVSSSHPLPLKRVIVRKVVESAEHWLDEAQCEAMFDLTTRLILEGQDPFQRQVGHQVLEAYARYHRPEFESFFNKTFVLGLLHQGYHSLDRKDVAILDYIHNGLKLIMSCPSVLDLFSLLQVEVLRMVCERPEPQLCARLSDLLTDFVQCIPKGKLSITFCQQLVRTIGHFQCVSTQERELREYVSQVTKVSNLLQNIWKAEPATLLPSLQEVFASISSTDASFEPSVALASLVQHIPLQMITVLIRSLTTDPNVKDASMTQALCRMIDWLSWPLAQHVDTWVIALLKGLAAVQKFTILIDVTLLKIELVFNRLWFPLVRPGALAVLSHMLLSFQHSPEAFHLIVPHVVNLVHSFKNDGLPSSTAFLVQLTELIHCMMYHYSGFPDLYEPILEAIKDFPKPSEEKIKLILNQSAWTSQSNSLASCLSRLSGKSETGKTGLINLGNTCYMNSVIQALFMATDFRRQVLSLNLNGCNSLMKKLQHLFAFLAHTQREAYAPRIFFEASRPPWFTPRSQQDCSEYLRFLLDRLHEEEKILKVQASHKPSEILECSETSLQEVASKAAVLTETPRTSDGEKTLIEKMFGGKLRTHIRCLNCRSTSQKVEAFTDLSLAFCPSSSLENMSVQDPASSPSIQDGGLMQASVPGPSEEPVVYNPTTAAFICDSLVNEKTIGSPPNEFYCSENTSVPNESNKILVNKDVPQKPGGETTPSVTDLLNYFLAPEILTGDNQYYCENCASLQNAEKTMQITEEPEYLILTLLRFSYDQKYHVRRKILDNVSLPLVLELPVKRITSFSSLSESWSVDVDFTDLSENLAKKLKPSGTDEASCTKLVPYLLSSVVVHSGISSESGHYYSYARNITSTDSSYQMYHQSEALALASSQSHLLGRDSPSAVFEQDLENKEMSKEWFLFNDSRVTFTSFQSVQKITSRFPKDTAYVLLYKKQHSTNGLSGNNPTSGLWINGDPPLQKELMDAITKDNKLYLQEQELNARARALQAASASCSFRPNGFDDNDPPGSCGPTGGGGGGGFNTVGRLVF
Summary of the method: as §1

USP39 = molecular target: T3, USP39 (UniProt Q53GS9)
T3 sequence (whole entry): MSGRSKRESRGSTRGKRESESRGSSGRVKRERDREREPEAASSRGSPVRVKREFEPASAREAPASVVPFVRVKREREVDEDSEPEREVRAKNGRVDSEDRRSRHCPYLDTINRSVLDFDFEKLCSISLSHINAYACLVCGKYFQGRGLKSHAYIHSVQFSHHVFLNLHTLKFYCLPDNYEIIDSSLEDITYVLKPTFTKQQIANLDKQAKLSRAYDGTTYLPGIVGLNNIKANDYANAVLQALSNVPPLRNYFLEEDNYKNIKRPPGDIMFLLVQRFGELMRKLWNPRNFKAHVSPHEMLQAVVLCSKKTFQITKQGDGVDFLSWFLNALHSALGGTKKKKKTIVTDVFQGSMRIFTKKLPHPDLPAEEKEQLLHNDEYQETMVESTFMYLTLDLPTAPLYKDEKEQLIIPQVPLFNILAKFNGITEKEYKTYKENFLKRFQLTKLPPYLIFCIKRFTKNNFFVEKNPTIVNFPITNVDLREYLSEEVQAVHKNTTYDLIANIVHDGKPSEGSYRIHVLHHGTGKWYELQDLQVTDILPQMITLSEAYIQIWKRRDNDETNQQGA
Summary of the method: as §1

USP4 = molecular target: T4, USP4 (UniProt Q13107)
T4 sequence (whole entry): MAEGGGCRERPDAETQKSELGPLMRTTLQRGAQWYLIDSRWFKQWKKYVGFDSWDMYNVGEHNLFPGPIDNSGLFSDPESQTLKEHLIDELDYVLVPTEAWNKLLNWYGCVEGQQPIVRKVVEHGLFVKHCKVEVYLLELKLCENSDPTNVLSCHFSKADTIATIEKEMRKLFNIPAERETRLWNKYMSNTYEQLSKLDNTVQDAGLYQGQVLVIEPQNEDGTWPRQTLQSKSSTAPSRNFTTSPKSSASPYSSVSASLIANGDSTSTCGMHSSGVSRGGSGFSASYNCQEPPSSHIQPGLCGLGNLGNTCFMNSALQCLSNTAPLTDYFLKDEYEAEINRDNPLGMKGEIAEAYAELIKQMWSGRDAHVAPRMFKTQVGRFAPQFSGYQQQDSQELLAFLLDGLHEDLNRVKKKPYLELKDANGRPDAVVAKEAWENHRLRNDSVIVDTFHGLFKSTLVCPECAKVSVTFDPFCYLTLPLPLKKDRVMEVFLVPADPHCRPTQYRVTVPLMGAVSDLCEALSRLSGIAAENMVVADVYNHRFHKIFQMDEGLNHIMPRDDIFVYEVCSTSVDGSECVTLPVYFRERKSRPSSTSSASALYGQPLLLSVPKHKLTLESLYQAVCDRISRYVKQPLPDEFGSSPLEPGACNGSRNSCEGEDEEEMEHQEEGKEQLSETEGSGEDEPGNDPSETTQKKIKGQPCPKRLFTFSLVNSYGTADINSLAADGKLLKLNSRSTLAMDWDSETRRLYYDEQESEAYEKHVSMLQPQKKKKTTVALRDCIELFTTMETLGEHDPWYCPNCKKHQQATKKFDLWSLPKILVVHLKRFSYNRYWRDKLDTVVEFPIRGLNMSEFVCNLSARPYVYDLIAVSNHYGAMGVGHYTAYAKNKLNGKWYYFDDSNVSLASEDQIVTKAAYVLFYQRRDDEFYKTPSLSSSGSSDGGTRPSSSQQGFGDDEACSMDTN
Summary of the method: as §1

Measured: log2 ratio of Biotin-Ahx-Ub-VS probe labelling

Sequence of USP34 (Q70CQ2 whole entry, the tested form may be a part): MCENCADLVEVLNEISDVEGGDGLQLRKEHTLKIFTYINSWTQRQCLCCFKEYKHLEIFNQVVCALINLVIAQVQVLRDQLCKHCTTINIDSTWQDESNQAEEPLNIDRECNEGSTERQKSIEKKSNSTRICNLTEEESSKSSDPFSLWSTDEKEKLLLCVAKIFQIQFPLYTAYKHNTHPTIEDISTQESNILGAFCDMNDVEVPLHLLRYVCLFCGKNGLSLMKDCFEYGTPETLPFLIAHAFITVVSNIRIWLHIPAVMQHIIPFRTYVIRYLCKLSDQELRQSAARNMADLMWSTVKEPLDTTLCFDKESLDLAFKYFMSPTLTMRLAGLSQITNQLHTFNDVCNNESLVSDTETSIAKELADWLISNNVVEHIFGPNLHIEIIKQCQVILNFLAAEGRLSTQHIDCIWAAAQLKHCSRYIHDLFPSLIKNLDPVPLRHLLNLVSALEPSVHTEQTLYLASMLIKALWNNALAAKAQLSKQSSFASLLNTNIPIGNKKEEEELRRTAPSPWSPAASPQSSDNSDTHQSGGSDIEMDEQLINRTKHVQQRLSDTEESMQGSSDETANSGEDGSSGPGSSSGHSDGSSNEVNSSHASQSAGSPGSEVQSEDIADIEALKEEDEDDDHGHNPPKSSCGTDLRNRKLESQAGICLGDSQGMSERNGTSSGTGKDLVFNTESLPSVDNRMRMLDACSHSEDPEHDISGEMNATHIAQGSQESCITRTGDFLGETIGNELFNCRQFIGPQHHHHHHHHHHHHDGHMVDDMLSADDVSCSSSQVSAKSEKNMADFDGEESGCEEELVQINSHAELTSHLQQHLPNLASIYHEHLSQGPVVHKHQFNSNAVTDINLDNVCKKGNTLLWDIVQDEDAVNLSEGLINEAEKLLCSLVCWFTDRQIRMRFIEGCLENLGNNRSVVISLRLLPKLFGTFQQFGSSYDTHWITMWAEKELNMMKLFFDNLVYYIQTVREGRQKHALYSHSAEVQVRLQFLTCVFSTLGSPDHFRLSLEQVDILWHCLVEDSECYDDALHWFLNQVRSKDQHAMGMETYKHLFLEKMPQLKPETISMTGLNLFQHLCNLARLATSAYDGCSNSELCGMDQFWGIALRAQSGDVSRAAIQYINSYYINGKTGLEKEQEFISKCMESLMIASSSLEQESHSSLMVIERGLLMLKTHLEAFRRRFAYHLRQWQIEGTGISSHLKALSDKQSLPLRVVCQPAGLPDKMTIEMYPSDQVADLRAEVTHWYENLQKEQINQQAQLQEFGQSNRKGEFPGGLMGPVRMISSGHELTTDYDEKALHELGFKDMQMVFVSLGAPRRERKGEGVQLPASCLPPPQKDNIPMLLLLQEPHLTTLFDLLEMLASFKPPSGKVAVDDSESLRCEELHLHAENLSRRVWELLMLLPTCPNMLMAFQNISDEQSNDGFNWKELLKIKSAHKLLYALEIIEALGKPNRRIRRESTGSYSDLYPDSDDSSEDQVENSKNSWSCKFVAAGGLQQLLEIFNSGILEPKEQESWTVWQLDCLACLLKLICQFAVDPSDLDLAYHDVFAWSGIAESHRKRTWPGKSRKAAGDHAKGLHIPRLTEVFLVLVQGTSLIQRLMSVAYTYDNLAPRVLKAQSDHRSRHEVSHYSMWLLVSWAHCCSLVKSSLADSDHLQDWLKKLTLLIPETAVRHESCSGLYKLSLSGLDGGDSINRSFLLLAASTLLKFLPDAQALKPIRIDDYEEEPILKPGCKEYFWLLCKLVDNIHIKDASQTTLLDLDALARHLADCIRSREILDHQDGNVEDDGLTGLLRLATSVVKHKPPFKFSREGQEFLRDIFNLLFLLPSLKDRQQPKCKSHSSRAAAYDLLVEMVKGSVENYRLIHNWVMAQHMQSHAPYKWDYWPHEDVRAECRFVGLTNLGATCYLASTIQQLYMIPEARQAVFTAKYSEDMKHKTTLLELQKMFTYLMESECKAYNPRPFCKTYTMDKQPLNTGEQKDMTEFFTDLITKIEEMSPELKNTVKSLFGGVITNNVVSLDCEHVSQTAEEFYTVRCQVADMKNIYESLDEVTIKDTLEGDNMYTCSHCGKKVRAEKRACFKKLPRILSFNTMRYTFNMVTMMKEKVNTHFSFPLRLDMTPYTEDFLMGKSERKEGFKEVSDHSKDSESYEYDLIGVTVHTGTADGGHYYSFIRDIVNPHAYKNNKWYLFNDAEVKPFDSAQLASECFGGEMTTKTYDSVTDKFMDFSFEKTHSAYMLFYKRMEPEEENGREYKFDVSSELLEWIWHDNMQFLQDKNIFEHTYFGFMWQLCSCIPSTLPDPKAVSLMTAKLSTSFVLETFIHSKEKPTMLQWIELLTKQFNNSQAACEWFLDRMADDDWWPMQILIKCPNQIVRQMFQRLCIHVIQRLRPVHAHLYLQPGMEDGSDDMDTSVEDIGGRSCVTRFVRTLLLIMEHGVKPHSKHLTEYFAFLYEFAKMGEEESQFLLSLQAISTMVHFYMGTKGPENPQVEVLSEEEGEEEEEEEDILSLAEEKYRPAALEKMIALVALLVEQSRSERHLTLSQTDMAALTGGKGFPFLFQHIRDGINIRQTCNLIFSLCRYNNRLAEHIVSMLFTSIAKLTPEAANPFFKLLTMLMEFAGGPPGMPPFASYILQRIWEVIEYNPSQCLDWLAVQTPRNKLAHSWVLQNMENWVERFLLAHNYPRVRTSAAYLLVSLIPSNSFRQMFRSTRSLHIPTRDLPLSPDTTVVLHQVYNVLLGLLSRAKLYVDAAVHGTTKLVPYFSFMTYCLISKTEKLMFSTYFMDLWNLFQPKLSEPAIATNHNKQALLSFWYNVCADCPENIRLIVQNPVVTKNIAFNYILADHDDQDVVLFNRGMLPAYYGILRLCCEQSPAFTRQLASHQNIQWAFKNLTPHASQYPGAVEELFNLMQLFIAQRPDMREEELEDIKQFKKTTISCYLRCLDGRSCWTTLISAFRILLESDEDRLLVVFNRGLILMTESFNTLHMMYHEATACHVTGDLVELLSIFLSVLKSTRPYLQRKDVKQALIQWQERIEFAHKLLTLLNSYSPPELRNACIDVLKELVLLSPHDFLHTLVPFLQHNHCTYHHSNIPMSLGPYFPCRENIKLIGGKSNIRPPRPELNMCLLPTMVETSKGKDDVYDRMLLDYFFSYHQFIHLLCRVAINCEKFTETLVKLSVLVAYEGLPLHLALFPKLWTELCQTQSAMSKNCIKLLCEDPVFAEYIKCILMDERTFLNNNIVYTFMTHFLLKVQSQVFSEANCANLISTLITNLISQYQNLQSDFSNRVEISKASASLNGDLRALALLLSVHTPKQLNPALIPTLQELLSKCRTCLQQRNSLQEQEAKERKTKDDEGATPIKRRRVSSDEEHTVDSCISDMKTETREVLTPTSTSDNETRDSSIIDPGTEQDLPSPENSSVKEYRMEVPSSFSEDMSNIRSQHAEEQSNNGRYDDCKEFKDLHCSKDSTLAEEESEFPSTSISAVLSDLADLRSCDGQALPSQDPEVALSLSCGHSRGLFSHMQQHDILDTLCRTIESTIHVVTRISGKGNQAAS

O=C(CCl)NC1(c2ccc3c(c2)OCCO3)CCCC1
inactive: USP34 -0.146 | USP36 -0.197 | USP38 -0.013 | USP39 0.277 | USP4 -0.0625
